# Measured values taken from PubChem BioAssay (NCATS).
# Values without a mark were called inactive. Results filed as inconclusive are left out. Where a call stands in place of a potency, no number is given. Calls of active or inactive are those of the source. Unless noted, calls come from the whole dose curve; as a rule, active = well fitted curve in the direction sought with a large enough effect; inconclusive = small, poorly fitted or top-dose-only effect, or another doubt; inactive = no such curve, though single readings can be large; an effect the other way counts as inactive or inconclusive.
# How the values were obtained:
# [1] = target: Cytochrome P450 2C9 (Homo sapiens) (UniProt P11712); test: qHTS Assay for Inhibitors and Substrates of Cytochrome P450 2C9 (AID 883); note: nearly all actives have a fitted effect of over 60% in size; note: potency is the fitted concentration of half-maximal effect
# Chain of Cytochrome P450 2C9 (Homo sapiens) (P11712 whole entry, looked up): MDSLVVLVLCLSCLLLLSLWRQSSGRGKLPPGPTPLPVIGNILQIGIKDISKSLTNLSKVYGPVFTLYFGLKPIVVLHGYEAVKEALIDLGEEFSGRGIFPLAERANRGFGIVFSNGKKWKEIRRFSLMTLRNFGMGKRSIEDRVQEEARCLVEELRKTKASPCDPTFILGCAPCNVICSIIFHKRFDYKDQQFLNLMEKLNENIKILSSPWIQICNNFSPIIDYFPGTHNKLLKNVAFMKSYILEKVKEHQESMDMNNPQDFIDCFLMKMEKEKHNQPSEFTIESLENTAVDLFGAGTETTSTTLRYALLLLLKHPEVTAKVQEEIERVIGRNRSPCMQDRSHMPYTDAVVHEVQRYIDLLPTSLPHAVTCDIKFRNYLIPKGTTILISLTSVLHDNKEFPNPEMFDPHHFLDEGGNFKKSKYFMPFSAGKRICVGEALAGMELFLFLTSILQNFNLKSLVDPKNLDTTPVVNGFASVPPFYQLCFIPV
# In short: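 Inhibition of CYP2C9 is scored as loss of luminescence, with 57uM sulphaphenazole defining 100% inhibition. Substrate Luciferin-H is used at 100uM, equal to its KM; enzyme at 10nM in 25mM KPO4, 60 min at 37C with NADPH regeneration.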
# [2] = target: Cytochrome P450 2C19 (Homo sapiens) (UniProt P33261); test: qHTS Assay for Inhibitors and Substrates of Cytochrome P450 2C19 (AID 899); note: nearly all actives have a fitted effect of over 60% in size; note: potency is the fitted concentration of half-maximal effect
# Chain of Cytochrome P450 2C19 (Homo sapiens) (P33261 whole entry, looked up): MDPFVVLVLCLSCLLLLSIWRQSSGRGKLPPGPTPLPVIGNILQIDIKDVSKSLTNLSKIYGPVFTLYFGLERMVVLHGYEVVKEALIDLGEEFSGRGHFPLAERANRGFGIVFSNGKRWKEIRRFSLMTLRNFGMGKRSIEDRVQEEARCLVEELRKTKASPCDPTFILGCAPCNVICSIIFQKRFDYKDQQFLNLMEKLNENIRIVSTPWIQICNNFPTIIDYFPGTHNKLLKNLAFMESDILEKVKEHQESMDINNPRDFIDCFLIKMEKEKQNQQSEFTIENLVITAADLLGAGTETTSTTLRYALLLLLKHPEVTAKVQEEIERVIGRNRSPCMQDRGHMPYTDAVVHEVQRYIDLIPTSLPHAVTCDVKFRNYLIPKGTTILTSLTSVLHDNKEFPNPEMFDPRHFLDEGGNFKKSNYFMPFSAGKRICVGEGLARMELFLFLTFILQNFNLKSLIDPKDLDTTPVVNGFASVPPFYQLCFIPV
# In short: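 5nM enzyme + 10uM Luciferin-H EGE (=KM), 50mM KPO4; cpd pin-transferred, 10 min 37C; NADPH regen, 60 min 37C; stopped w/ luciferin detection reagent, 20 min; luminescence. Normalized to 57uM ketoconazole (AC100).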
# [3] = qHTS Assay for Identification of Small Molecule Agonists for Hypoxia Response Element Signaling Pathway (AID 914; active = well fitted activation curve with a large enough effect in the signal ratio, with a control signal flat, not every such curve was filed as active; the % refers to the signal ratio; note: potency is the fitted concentration of half-maximal effect); conditions: ME-180 HRE-bla reporter, beta-lactamase ratio, CoCl2, 17 h; activation: hits give high values
# In short: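 ME-180 cells carrying an HRE-driven beta-lactamase reporter were treated with compounds in a titration series plus an EC50 level of CoCl2 for 17 h at 37 degrees Celsius; CCF4 readout as the 460nm/530nm ratio gave AC50 values.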
# [4] = target: Guanine nucleotide-binding protein G(i) subunit alpha-1 (Homo sapiens) (UniProt P63096); test: qHTS Assay for Inhibitors of RGS12 GoLoco Motif Activity (Green Fluorophore) (AID 879);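 note: negative values mean loss of peptide binding seen as reduced polarization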
# Chain of Guanine nucleotide-binding protein G(i) subunit alpha-1 (Homo sapiens) (P63096 whole entry, looked up): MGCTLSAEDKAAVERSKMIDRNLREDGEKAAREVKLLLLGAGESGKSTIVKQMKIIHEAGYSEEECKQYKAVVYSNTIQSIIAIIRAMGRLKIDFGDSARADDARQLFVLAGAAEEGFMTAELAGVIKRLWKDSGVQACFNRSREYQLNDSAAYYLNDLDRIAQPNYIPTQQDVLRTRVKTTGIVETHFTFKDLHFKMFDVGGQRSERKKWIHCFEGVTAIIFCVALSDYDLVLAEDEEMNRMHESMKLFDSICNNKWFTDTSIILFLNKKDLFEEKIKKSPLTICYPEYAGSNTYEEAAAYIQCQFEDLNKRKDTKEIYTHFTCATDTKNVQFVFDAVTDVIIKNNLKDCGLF
# In short: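 A drop in FITC polarization marked displacement of the FITC-tagged RGS12 GoLoco peptide (10 nM) from Gαi1 (50 nM). Compounds were incubated 10 min at room temperature in Tris pH 7.5 buffer containing 150 mM NaCl, 0.1 mM GDP and 0.05% NP40; unlabeled peptide titration served as control.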
# [5] = qHTS Assay for Identification of Small Molecule Agonists for Thrombopoietin (TPO) Signaling Pathway (AID 917)
# In short: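 Quantitative HTS for pathway activators: compounds were pin-transferred onto IL-3-starved Ba/F3 cells expressing human TPO receptor, TPO was added at its EC50 (26 pM final), and after 24 hrs at 37 C reporter luciferase was measured.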
# [6] = target: Pyruvate kinase (Leishmania mexicana) (UniProt Q27686); test: qHTS Validation Assay for Inhibitors of Leishmania Mexicana Pyruvate Kinase (AID 945)
# Chain of Pyruvate kinase (Leishmania mexicana) (Q27686 2-499 E452W): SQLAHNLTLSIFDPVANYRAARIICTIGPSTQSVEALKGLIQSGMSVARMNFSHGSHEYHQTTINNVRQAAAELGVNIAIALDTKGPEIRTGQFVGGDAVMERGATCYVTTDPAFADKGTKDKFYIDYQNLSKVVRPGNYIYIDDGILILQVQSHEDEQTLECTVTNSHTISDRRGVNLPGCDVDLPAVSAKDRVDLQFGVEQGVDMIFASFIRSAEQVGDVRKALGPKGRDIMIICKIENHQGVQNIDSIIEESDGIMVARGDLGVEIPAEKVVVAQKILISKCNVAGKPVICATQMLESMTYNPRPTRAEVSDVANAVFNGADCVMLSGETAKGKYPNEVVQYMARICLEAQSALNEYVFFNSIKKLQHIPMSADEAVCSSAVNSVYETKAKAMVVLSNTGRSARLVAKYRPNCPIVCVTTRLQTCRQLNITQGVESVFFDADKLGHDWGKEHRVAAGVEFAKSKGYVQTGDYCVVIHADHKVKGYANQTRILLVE
# In short: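 LmPYK E451W 0.2 nM; 0.5 mM PEP, 0.1 mM ADP, 7 mM MgCl2, 50 mM KCl, imidazole pH 7.2, 0.01% Tween 20, 0.05% BSA; 1 h RT; PKLight luminescence; DMSO-normalized.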
# [7] = target: Pyruvate kinase PKM (Homo sapiens) (UniProt P14618); test: qHTS Assay for Activators of Human Muscle Pyruvate Kinase (AID 954; active = well fitted curve in the direction sought with a large enough effect, not every such curve was filed as active)
# Chain of Pyruvate kinase PKM (Homo sapiens) (P14618 whole entry, looked up): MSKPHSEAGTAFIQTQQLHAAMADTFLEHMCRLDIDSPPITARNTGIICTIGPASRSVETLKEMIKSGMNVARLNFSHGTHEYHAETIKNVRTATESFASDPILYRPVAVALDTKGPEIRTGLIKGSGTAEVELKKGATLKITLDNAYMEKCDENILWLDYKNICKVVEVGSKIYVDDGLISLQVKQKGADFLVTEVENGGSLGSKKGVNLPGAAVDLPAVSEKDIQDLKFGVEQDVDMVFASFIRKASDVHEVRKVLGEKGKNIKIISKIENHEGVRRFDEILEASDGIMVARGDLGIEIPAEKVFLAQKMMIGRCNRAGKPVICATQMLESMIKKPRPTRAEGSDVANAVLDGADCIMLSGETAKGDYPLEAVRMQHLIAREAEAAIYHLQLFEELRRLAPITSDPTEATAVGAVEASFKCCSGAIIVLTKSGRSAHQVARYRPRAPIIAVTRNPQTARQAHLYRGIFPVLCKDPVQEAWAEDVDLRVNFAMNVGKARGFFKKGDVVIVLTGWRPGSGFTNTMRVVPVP
# In short: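 Compound pinned into substrate mix (0.5 mM PEP, 0.1 mM ADP), then 0.1 nM PKM2 added; 1 h, RT. Stop/detection luciferase reagent added, luminescence read. Normalized to no-inhibition and no-enzyme or reference-inhibitor controls.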
# [8] = target: Alpha-galactosidase A (Homo sapiens) (UniProt P06280); test: Counterscreen for Glucocerebrosidase Inhibitors: qHTS Assay for Human alpha-Galactosidase at pH 4.5 (AID 992)
# Chain of Alpha-galactosidase A (Homo sapiens) (P06280 whole entry, looked up): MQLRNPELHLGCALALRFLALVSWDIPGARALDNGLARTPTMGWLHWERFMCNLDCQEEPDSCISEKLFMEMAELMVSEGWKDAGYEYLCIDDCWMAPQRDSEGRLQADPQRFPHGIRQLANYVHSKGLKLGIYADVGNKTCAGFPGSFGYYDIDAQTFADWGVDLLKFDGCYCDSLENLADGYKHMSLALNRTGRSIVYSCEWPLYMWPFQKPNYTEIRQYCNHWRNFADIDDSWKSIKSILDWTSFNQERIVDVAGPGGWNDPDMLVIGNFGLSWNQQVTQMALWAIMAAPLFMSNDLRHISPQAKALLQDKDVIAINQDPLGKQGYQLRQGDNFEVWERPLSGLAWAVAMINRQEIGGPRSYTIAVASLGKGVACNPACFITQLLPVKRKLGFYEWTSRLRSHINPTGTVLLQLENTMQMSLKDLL
# In short: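 Steps: enzyme (2 nM final), then compound across 0.7 nM to 77 uM, then 80 uM fluorogenic galactopyranoside substrate; incubate 20 min at room temperature; quench at pH 10; measure fluorescence at 365/440 nm.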
# [9] = target: alpha-glucosidase (Oryza sativa, rice) (UniProt Q653V4); test: Counterscreen for Glucocerebrosidase Inhibitors: qHTS Assay for Rice alpha-Glucosidase at pH 5.0 (AID 997)
# In short: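 Endpoint fluorogenic assay at pH 5.0: compounds (0.7 nM to 77 uM) titrated against 4 nM rice enzyme and 400 uM 4-MU-alpha-glucoside for 20 min at room temperature; NaOH/glycine stop, read ex 365/em 440 nm, Hill-fitted AC50.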
# [10] = target: DNA dC->dU-editing enzyme APOBEC-3G (Homo sapiens) (UniProt Q9HC16); test: qHTS for inhibitors of Vif-A3G interactions: Validation (AID 588379)
# Chain of DNA dC->dU-editing enzyme APOBEC-3G (Homo sapiens) (Q9HC16 whole entry, looked up): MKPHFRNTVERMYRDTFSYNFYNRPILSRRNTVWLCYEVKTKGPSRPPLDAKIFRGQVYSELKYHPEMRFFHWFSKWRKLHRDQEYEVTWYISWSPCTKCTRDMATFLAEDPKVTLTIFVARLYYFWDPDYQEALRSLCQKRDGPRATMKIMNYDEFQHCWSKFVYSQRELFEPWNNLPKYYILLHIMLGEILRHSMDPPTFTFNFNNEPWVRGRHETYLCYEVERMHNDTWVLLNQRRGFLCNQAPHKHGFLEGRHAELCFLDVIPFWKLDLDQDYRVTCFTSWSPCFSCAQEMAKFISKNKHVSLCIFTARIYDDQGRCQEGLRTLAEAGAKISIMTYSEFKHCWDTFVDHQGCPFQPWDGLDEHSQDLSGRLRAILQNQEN
# In short: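 Yellow fluorescence (Ex 488, Em 500-530) of Vif-coexpressing HeLa A3G-eYFP cells, scanned by Acumen cytometer, reports blocked A3G degradation. Cells plated at 700/well overnight at 37 deg C before compound addition, then a further overnight compound incubation at 37 deg C.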
# [11] = Cytotoxicity counterscreen for NFkB agonists and antagonists (AID 624476);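 note: cells exposed to compound for 48 hours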
# [12] = qHTS Assay for Identification of Small Molecule Agonists for NFkB Signaling Pathway. (AID 624478);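 note: compounds tested together with TNF alpha at its EC50 of 10 pM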
# In short: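 Read-out: 460/530 nm emission at 405 nm excitation after 2 h LiveBLAzer loading; ME-180 NFkB-bla reporter cells exposed 5 h at 37 C to compounds with 10 pM TNF alpha final.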
# [13] = qHTS Assay for Identification of Small Molecule Antagonists for NFkB Signaling Pathway. (AID 624479; calls by dose curve;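 note: pathway stimulated with TNF alpha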)
# [14] = target: Tyrosyl-DNA phosphodiesterase 1 (Homo sapiens) (UniProt Q9NUW8); test: Confirmation Assay for Inhibitors of Tyrosyl-DNA Phosphodiesterase (TDP1) (AID 489007); conditions: recombinant human TDP1 enzymatic activity, dose-response; note: potency is the fitted concentration of half-maximal effect; nearly all actives have a fitted effect of over 40% in size
# Chain of Tyrosyl-DNA phosphodiesterase 1 (Homo sapiens) (Q9NUW8 whole entry, looked up): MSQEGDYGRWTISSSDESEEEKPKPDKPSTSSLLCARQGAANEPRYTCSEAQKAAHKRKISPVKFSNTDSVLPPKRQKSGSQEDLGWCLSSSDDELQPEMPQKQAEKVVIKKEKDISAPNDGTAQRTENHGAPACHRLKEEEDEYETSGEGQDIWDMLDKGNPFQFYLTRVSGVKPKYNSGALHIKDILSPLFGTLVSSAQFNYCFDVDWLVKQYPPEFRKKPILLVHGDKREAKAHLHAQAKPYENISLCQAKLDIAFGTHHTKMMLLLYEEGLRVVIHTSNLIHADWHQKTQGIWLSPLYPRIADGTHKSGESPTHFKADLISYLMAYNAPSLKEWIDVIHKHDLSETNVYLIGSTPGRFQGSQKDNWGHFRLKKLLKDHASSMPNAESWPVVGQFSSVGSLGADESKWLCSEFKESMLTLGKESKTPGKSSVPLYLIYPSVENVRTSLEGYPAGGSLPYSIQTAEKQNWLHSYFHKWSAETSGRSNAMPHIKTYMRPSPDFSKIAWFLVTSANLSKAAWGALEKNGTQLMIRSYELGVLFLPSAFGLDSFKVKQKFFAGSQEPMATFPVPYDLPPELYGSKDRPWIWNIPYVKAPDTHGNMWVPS
# In short: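 AlphaScreen read-out: streptavidin donor and anti-FITC acceptor beads (10 ug/ml) bind intact substrate, so Tdp1 removal of tyrosine-FITC lowers signal. Enzyme 1 nM, substrate 15 nM, 5 min reaction at room temperature after 15 min compound preincubation.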
structure (smiles),measurement,setting,value
C[C@@]1(O)CCOC(=O)C1,Potency,[1],inactive
same,Potency,[2],inactive
CC#C[C@@]1(O)CC[C@H]2[C@@H]3CCC4=CC(=O)CCC4=C3[C@H](c3ccc(N(C)C)cc3)C[C@]21C,Potency,[1],3.98 µM (active)
CC(=O)S[C@H]1CC2=CC(=O)CC[C@@]2(C)[C@H]2CC[C@@]3(C)[C@H](CC[C@]34CCC(=O)O4)[C@@H]12,activation,[3],-20.6%
CN(C)CCO[C@@H](c1ccc(Cl)cc1)c1ccccn1,Potency,[2],inactive
Clc1ccc([C@H](Cn2ccnc2)OCc2csc3c(Cl)cccc23)c(Cl)c1,Potency,[1],0.316 µM (active)
same,Potency,[2],0.251 µM (active)
COc1ccc2c3c([nH]c2c1)[C@@H]1C[C@@H]2[C@@H](C[C@H](O)[C@H](OC)[C@H]2C(=O)O)CN1CC3,Potency,[1],inactive
COc1ccc([C@@H]2CC(=O)c3c(O)cc(O[C@H]4O[C@@H](CO[C@H]5O[C@@H](C)[C@@H](O)[C@@H](O)[C@@H]5O)[C@@H](O)[C@@H](O)[C@@H]4O)cc3O2)cc1O,activation,[3],-3.87%
C[C@H](NCCC(c1ccccc1)c1ccccc1)c1ccccc1,Potency,[2],5.01 µM (active)
C[C@@H](CN1c2ccccc2Sc2ccccc21)N(C)C,outcome,[4],inactive
same,outcome,[5],inactive
same,outcome,[6],inactive
same,outcome,[7],inactive
same,outcome,[8],inactive
same,outcome,[9],inactive
FC(F)(F)c1ccccc1-c1ccc2ncnc(NC3CCNCC3)c2c1,"activity change, negative = inhibition",[1],12.9% [at 2.29 µM]
same,Potency,[2],3.98 µM (active)
same,activation,[3],-6.93%
Nc1ncnc2c1nc(Br)n2[C@H]1O[C@H]2COP(=O)(O)O[C@H]2[C@@H]1O,outcome,[10],inactive
O=C(O)[C@@H]1[C@@H]2C[C@H]3c4[nH]c5ccccc5c4CCN3C[C@@H]2CC[C@@H]1O,Potency,[2],inactive
O=c1cc(-c2cccc(O)c2)oc2cc(O)ccc12,Potency,[1],25.1 µM (active)
same,Potency,[2],inactive
same,outcome,[10],inactive
CN1[C@H](CC(=O)c2ccccc2)CCC[C@H]1C[C@@H](O)c1ccccc1,Potency,[1],inactive
same,Potency,[2],inactive
Nc1ncnc2c1ncn2[C@@H]1O[C@H](COP(=O)(O)O)[C@@H](O)[C@@H]1O,Potency,[1],inactive
same,Potency,[2],inactive
C[C@@](N)(C(=O)O)c1cccc(CC(=O)O)c1,outcome,[10],inactive
C=Cc1c(C)c2cc3nc(cc4[nH]c(cc5nc(cc1[nH]2)C(C)=C5CCC(=O)O)c(CCC(=O)OC)c4C)[C@@]1(C)C3=CC=C(C(=O)OC)[C@H]1C(=O)OC (tested in a mixture with another compound),Potency,[1],1.26 µM (active)
C[C@@H](Cc1cccc(C(F)(F)F)c1)NCCOC(=O)c1ccccc1,Potency,[1],inactive
C=C(C)[C@H]1CC[C@]2(CO)CC[C@]3(C)[C@@H](CC[C@H]4[C@@]5(C)CC[C@@H](O)C(C)(C)[C@@H]5CC[C@@]43C)[C@H]12,Potency,[3],1.26 µM (active)
COc1ccc2c(c1)N(C[C@@H](C)CN(C)C)c1ccccc1S2,activation,[3],-28.7%
CC=C(/C(=C/C)c1ccc(O)cc1)c1ccc(O)cc1,Potency,[1],0.794 µM (active)
same,Potency,[2],3.16 µM (active)
CCC(C)(C)C(=O)O[C@@H]1C[C@H](C)C=C2C=C[C@H](C)[C@@H](CC[C@H]3C[C@@H](O)CC(=O)O3)[C@H]21,outcome,[11],inactive
same,outcome,[12],inactive
same,outcome,[13],inactive
COc1cccc(-c2nc(NCCc3c[nH]c4ccc(OC)cc34)c3ccccc3n2)c1,Potency,[1],0.794 µM (active)
same,Potency,[2],1.58 µM (active)
COc1c(O)cc(O)cc1O,Potency,[14],8.91 µM (active)
CC1=C(CCC(=O)O)c2cc3nc(cc4[nH]c(cc5[nH]c(cc1n2)c(C)c5C(C)O)c(C)c4C(C)O)C(C)=C3CCC(=O)O (stereo unspecified),Potency,[14],6.31 µM (active)
C/C(=C\CNc1ncnc2nc[nH]c12)CO,Potency,[1],inactive
same,Potency,[2],inactive
CC/C=C\C[C@H]1C(=O)CC[C@@H]1CC(=O)O,Potency,[1],inactive
same,Potency,[2],inactive
Cc1cc(O)c(C=O)c2c1C(=O)Oc1c(COC(=O)/C=C/C(=O)O)c(O)c(C(=O)O)c(C)c1O2,Potency,[14],3.16 µM (active)
Cc1cc2ccc(=O)oc2cc1OC[C@@H](O)C(C)(C)O,Potency,[1],inactive
same,Potency,[2],inactive
Cc1cc(O)c(C=O)c2c1C(=O)Oc1c(C)c(O)c3c(c1O2)C(O)OC3=O (stereo unspecified),Potency,[14],5.62 µM (active)
N[C@H](CO)Cc1cnc[nH]1,outcome,[10],inactive
